Data on 90 compounds can be found in PubChem BioAssay AID504848 (National Center for Advancing Translational Sciences (NCATS), 2011).

Where “and” joins values, the source holds several entries; their conditions need not be identical. Equal entries are not always repeated. Hit rate of the full screen: of about 2,300 compounds, about 1,400 (61%) were called active. Another 29% or so got no clear call; they are omitted. Calls follow the shape of the dose curve; as a rule, active = well fitted inhibition curve with a large enough effect; inconclusive = small, poorly fitted or top-dose-only effect, or effect the other way; inactive = no such curve, though single readings can be large or run the other way. So high a share suggests a set chosen from earlier hits. Some of the results follow.
Potency is read from the fitted curve at half-maximal effect.

The assay is described as follows: Confirmation screen for delayed death inhibitors of the malarial parasite plastid, 96 hour incubation. Also: nearly all actives have a fitted effect of over 60% in size. As to conditions: P. falciparum luciferase growth in erythrocytes; series mostly up to 28.7 µM. Put shortly: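 Erythrocytes infected with luciferase-expressing P. falciparum (2% hematocrit, 0.1% parasitemia final) in RPMI 1640 with 0.5% Albumax, exposed to compounds 96 h at 37 C, 5% CO2. Growth inhibition read as decreased luciferase luminescence.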
With `CC[n+]1ccccc1/C=C/c1ccc(N(C)C)cc1`, the Potency is 1.58 µM (active).

As for `CCC1CCCCN1CCCNC(=O)Cn1c(=O)c2cccn2c2cccnc21` (stereo not given), the Potency result is “inactive”.

Consider `O=C(CSc1nnc(-c2ccco2)o1)N1c2ccccc2CCc2ccccc21`, for which the Potency was 7.94 µM (active).

For the compound `CCCc1c(C)c2cccc(C)c2[nH]c1=O`, the Potency entry is “inactive”.

With `Cc1ccc2c(c1)cc(C(=O)NCc1ccccc1)n2C`, the Potency entry is “inactive”.

As to `Nc1ccccc1SSc1ccccc1N`, the Potency is 7.94 µM (active).

For `Fc1cc2nc(-c3ccncc3)[nH]c2cc1F`, the Potency is 3.16 µM (active).

For `CN(c1ccccc1)S(=O)(=O)c1cc(C(=O)N2CCN(c3ncccn3)CC2)ccc1Cl`, the Potency is 8.91 µM (active).

For the compound `Clc1ccc2nnnc(-c3ccccc3)c2c1`, the Potency is 3.55 µM (active).

Consider `COc1cccc(S(=O)(=O)NCc2ccc(C(=O)NCc3ccccn3)cc2)c1`, for which the Potency entry was “inactive”.

`Cc1cc(F)ccc1S(=O)(=O)Nc1ccccc1C(=O)Nc1ccccc1-c1nc2ccccc2[nH]1`: the Potency is 4.47 µM (active).

`CN(Cc1cccc(Cl)c1Cl)C(=O)c1ccc(NC(=O)CC#N)cc1`: the Potency is 4.47 µM (active).

Consider `O=C(c1[nH]ncc1-c1cccc(Br)c1)C1CO1` (stereo not given), for which the Potency is 12.6 µM (active).

With `Cc1ccc(NS(=O)(=O)c2ccc(-c3cnc(C4CC4)o3)cc2)c(C)c1`, the Potency is 7.08 µM (active).

On to `CCCn1cc(S(=O)(=O)c2ccc(Cl)cc2)c(=O)c2cc(OC)ccc21`, for which the Potency is 11.2 µM (active).

Turning to `Cc1ccc(C(=O)NCCc2nnc3ccc(SCC(=O)NCc4ccc(F)cc4)nn23)cc1`, the Potency is 7.94 µM (active).

For the compound `CC(NC(=O)c1ccc([N+](=O)[O-])o1)C12CC3CC(CC(C3)C1)C2` (stereo not given), the Potency was 6.31 µM (active).

For the compound `O=C(NC(=S)Nc1nc(-c2ccccc2)cs1)c1cccnc1`, the Potency was 12.6 µM (active).

As to `COc1cccc(/C=C2\SC(=S)N(CCC(=O)N3CCCCC3CCO)C2=O)c1` (stereo not given), the Potency was 6.31 µM (active).

As to `CC1CCN(C(=O)Cn2cc(C(=O)c3ccco3)c3ccccc32)CC1`, the Potency is 14.1 µM (active).

On to `COc1ccc(NC(=S)N(CCCN2CCCCCC2)Cc2cccs2)cc1`, for which the Potency is 11.2 µM (active).

As for `COc1ccc2c(c1OC)C(=O)N1N=C(c3ccccc3)CC21` (stereo not given), the Potency was 2.24 µM (active).

`O=S(=O)(CC(CN1CCCCC1)N1CCCCC1)c1ccccc1` (stereo not given): the Potency is 7.94 µM (active).

As to `COCCn1c(=NC(=O)/C=C/c2ccccc2)sc2cc(NC(C)=O)ccc21`, the Potency was 7.94 µM (active).

In the case of `CCOc1ccccc1NC(=O)c1cc(S(=O)(=O)NCc2ccco2)ccc1F`, the Potency was 11.2 µM (active).

Regarding `CC1CN(c2nc(-c3ccc(Br)cc3)nnc2-c2ccccc2)CC(C)N1` (stereo not given), the Potency is 2.82 µM (active).

As for `O=C(Nc1ccccc1[N+](=O)[O-])c1cc(S(=O)(=O)N2CCOCC2)cs1`, the Potency was 14.1 µM (active).

Take `COc1ccc(C(=O)/C=C/c2ccc(OC)c(O)c2)c(F)c1`: the Potency is 11.2 µM (active).

For `CC(=O)/C(C#N)=C1\NC(=O)C(Cc2cc(Cl)ccc2Cl)S1` (stereo not given), the Potency is 14.1 µM (active).

For the compound `Cc1cc(NC(=O)COC(=O)c2c(Cl)cccc2Cl)no1`, the Potency entry is “inactive”.

As to `COc1ccc2c(ccc[n+]2CC(=O)c2ccccc2)c1`, the Potency was 14.1 µM (active).

`CCCNC(=O)COc1coc(CN2CCN(c3cccc(Cl)c3)CC2)cc1=O`: the Potency was 10 µM (active).

With `O=C(NC1CCCC1)C1CC(=O)N(CCc2ccccc2)C1` (stereo not given), the Potency entry was “inactive”.

On to `O=C(Nc1ccon1)c1nc[nH]c1C(=O)NCc1ccccc1`, for which the Potency is 7.94 µM (active).

In the case of `C/C(=N\NC(=O)c1ccc(Cl)c(Cl)c1)c1ccc(Br)s1`, the Potency was 2 µM (active).

Consider `COC(=O)c1cc(=O)n(Cc2cccs2)c(=Nc2ccccc2)s1`, for which the Potency entry was “inactive”.

On to `O=C(c1cc(COc2cccc(C(F)(F)F)c2)on1)N1CCC(Oc2cccnc2)CC1`, for which the Potency was 14.1 µM (active).

For the compound `C/C(=N\NC(=S)Nc1cccc(C)c1)c1ccccc1`, the Potency was 11.2 µM (active).

Turning to `Cc1ccccc1C(=O)Nc1ccc2c(c1)CCCN2C(=O)c1cccs1`, the Potency is 12.6 µM (active).

For `CCCn1c(CN2CCN(C(=O)OCC)CC2)nc2cc(NC(=O)C(C)C)ccc21`, the Potency was 10 µM (active).

On to `CCN1C(=O)[C@@H]2Cc3c([nH]c4ccccc34)C(c3ccc(OC)cc3)N2C1=S` (stereo not given in full), for which the Potency was 11.2 µM (active).

For `COC(=O)C1=CN(Cc2ccc(F)cc2)C=C(C(=O)OC)C1c1ccc(O)c(OC)c1`, the Potency was 10 µM (active).

Turning to `COc1ccc(CNCc2ccc3ccccc3c2)c(OC)c1`, the Potency is 11.2 µM (active).

As to `CCOc1ccccc1C1N=C(c2ccc(OC)cc2)CC(c2ccccc2O)N1` (stereo not given), the Potency is 12.6 µM (active).

As to `C/C(=C\C(=O)c1ccncc1)Nc1ccccc1O`, the Potency was 15.8 µM (active).

Take `COc1ccccc1OCCCOc1cccc(/C=C2\SC(=O)NC2=O)c1`: the Potency is 11.2 µM (active).

Consider `Nc1ccc[n+](CC(=O)c2ccccc2)c1`, for which the Potency is 12.6 µM (active).

As to `CCOc1ccc(-n2c(N)c(-c3nc4ccccc4n3C)c3nc4ccccc4nc32)cc1`, the Potency was 3.98 µM (active).

On to `Cc1ccc(-c2nn(-c3ccccc3)cc2CC(=S)N2CCOCC2)cc1`, for which the Potency is 12.6 µM (active).

In the case of `COc1ccc(NC(=O)CCCn2cc([N+](=O)[O-])cn2)cc1`, the Potency result is “inactive”.

Regarding `COc1ccc(Cn2c(-c3ccc(Br)cc3)c[n+]3ccccc23)cc1`, the Potency is 0.562 µM (active).

On to `COc1ccccc1NC(=S)NCc1cccs1`, for which the Potency entry is “inactive”.

`O=C(NC(Cc1c[nH]c2ccccc12)C(=O)Nc1ccc(F)cc1)c1cccs1` (stereo not given): the Potency was 10 µM (active).

`CCc1ccc(OCCNC(=O)c2ccco2)cc1`: the Potency is 12.6 µM (active).

Turning to `CC(C)NS(=O)(=O)c1ccc(NC(=S)NC(=O)c2ccc(-c3ccccc3)cc2)cc1`, the Potency is 5.01 µM (active).

Take `COc1ccc(C#Cc2ccc3c(=O)c4ccccc4n(C)c3c2)cc1`: the Potency is 10 µM (active).

`COc1cc(/C=C2/CCC/C(=C\c3cc(O)c(OC)c(Cl)c3)C2=O)cc(Cl)c1O`: the Potency is 7.08 µM (active).

For `CC1(C)Cc2nc(-c3ccccc3)nc(SCC(O)CO)c2CO1` (stereo not given), the Potency is 12.6 µM (active).

`CC(NC(=O)c1cc2sccc2n1C)c1ccc2c(c1)OCCO2` (stereo not given): the Potency result was “inactive”.

For the compound `CCCCN(CCCC)CCC(O)c1cc2c(Cl)cc(Cl)cc2c2cc(C(F)(F)F)ccc12` (stereo not given), the Potency was 39.8 nM (active) and 20 nM (active).

Take `CCOC(=O)C[n+]1c(C)ccc2c1CCC2`: the Potency is 12.6 µM (active).

On to `COc1ccc(NC(=O)CCCn2nc(C)c3c(C)n(-c4ccccc4)nc3c2=O)cc1`, for which the Potency is 11.2 µM (active).

As for `C/C(=N\NC(=S)NCC(C)(C)C)c1cc(F)cc(F)c1O`, the Potency was 11.2 µM (active).

As to `CC(C)(C)C(=O)/C(=C\c1cccc([N+](=O)[O-])c1)n1cncn1`, the Potency is 10 µM (active).

`O=C(OC[C@@H]1O[C@@](O)(COC(=O)c2cccnc2)[C@H](OC(=O)c2cccnc2)[C@H]1OC(=O)c1cccnc1)c1cccnc1`: the Potency was 6.31 µM (active).

For `Cc1nn(-c2ccccc2)c(N2CCCC2)c1/C=N/NC(=O)c1ccccc1O`, the Potency is 3.98 µM (active).

For the compound `O=[N+]([O-])c1c(Nc2ccccc2O)cc(Cl)c2nonc12`, the Potency is 3.55 µM (active).

Regarding `CCc1ccc(C2c3[nH]c4ccccc4c3CCN2C(=O)c2cc(C)nn2C)cc1` (stereo not given), the Potency is 3.55 µM (active).

Consider `Oc1ccc(Cl)cc1CNc1cnc2ccccc2c1`, for which the Potency was 11.2 µM (active).

With `Cc1cccc(-n2c(C)cc(/C=N\NC(=O)c3cccs3)c2C)c1`, the Potency was 12.6 µM (active).

Turning to `CCCC(=O)N1CCN(c2ccc(NC(=O)c3ccc([N+](=O)[O-])o3)cc2Cl)CC1`, the Potency was 8.91 µM (active).

Turning to `C=CCNC(=O)c1onc(CSc2cccc3ccccc23)c1C(=O)O`, the Potency result is “inactive”.

With `COc1ccc(Nc2cc(Cl)ccc2C(=O)O)cn1`, the Potency entry was “inactive”.

Turning to `COC(=O)[C@]1(CC(C)C)N[C@H](c2ccc(-c3ccc(F)cc3)c(OC)c2)[C@@H]2C(=O)N(C)C(=O)[C@@H]21`, the Potency was 2 µM (active).

On to `CCN(CC)C1=N/C(=C\c2ccc(OC)cc2)C(=O)N1c1ccccc1`, for which the Potency is 12.6 µM (active).

For the compound `O=C(C1=C[C@@H](c2csc3ccccc23)C[C@@H](OCCCCO)O1)N1CCN(Cc2ccc3c(c2)OCO3)CC1`, the Potency is 3.98 µM (active).

Take `COc1ccc(CCNS(=O)(=O)c2ccc(Br)s2)cc1`: the Potency entry was “inactive”.

For the compound `Cc1cccc(NC(=S)/N=C(\N)Nc2nc(C)c3ccccc3n2)c1`, the Potency was 12.6 µM (active).

For `Cc1c(OC(C)C(=O)NCc2cccnc2)ccc2c3c(c(=O)oc12)CCCC3` (stereo not given), the Potency is 1.26 µM (active).

For `O=C(Nc1ccc(S(=O)(=O)NCc2ccco2)cc1)c1ccc2ccccc2n1`, the Potency was 12.6 µM (active).

Turning to `Cc1onc(-c2c(Cl)cccc2Cl)c1C(=O)Nc1nc(C(C)(C)C)cs1`, the Potency was 6.31 µM (active).

`O=C(Oc1nsnc1N1CCCCC1)N1CCOCC1`: the Potency is 10 µM (active).

On to `COC(=O)C(=C/C(C)=C/c1cccs1)C(=O)OC`, for which the Potency is 12.6 µM (active).

On to `CC[C@H]1OC(=O)[C@H](C)[C@@H](O[C@H]2C[C@@](C)(OC)[C@@H](O)[C@H](C)O2)C(C)[C@@H](O[C@@H]2O[C@H](C)C[C@H](N(C)C)[C@@H]2O)[C@](C)(OC)C[C@@H](C)C(=O)[C@H](C)[C@@H](O)[C@]1(C)O` (stereo not given in full), for which the Potency was 2.82 µM (active).

With `CCOCCCNC(=O)/C(C#N)=C/c1ccc(-c2ccc(S(=O)(=O)N3CCOCC3)cc2)o1`, the Potency is 11.2 µM (active).

For `O=C(CSc1nc2ccccc2c(=O)[nH]1)Nc1cccc([N+](=O)[O-])c1`, the Potency was 14.1 µM (active).

In the case of `COc1ccc(C)cc1NC(=O)C(Sc1nnc(Nc2cc(C)ccc2OC)s1)c1ccccc1` (stereo not given), the Potency is 14.1 µM (active).

For `Cc1ccc(NC(=O)c2ccc(Nc3c([N+](=O)[O-])cc([N+](=O)[O-])cc3[N+](=O)[O-])cc2)cc1`, the Potency is 2.24 µM (active).

As for `O=C(N/N=C(\CC(=O)c1cccs1)C(F)(F)F)c1ccncc1`, the Potency entry is “inactive”.

As for `O=C(Nc1ccsc1C(=O)O)c1cccc(C(F)(F)F)c1`, the Potency result was “inactive”.
